For 23 compounds, activation and Potency results are on record in PubChem BioAssay (NCATS).

Inconclusive results are not listed. A number with no mark means an inactive call. Calls of active or inactive are those of the source. Calls follow the shape of the dose curve; as a rule, active = well fitted curve in the direction sought with a large enough effect; inconclusive = small, poorly fitted or top-dose-only effect, or another doubt; inactive = no such curve, though single readings can be large; an effect the other way counts as inactive or inconclusive. Square brackets hold non-standard residues; d marks the D form. Peptide text beside a SMILES is read from it. ξ: configuration not given here. ξTyr(βOH) = NC(C(=O)O)C(O)c1ccc(O)cc1

Experiment [1] addresses Cellular tumor antigen p53 (Homo sapiens) (UniProt P04637). Kind of experiment: Primary qHTS for small molecule compounds that upregulate eGFP-tagged delta133p53alpha (in N-terminal) cells. (AID 2060322). Also: nearly all actives have a fitted effect of over 75% in size. Also: potency is read from the fitted curve at half-maximal effect.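 As to activation: series mostly up to about 56 µM; 0% = DMSO vehicle and 100% = reference activator.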 The settings on record: NCI-H358 eGFP-delta133p53alpha fluorescence, 24 h; activation: stronger effect = higher value. In a few lines: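 NCI-H358 cells pre-induced 24 h with 10 ng/ml doxycycline to express N-terminal eGFP-delta133p53alpha, then dosed 24 h at 37C without doxycycline; fixed, Hoechst-stained, GFP intensity by laser scanning cytometry, normalized to DMSO (0%) and 57.5 uM 5-azacytidine (100%).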
For orientation: qHTS replaces the single test concentration by a dilution series.

Experiment [2] has as its target Aldehyde dehydrogenase, mitochondrial (Homo sapiens) (UniProt P05091). Kind of experiment: qHTS for Inhibitors of the Aldehyde Dehydrogenase Family (ALDH2) Primary screen (AID 2061308).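 Also: plate controls were vehicle for no effect and reference inhibitor for full effect; nearly all actives have a fitted effect of over 55% in size.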
The target in experiment [3] is Retinaldehyde dehydrogenase 3 (Homo sapiens) (UniProt P47895). Kind of experiment: qHTS for Inhibitors of the Aldehyde Dehydrogenase Family (ALDH1A3) Primary screen (AID 2061315).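 Also: plate controls were DMSO vehicle for no effect and reference inhibitor for full effect.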

Cellular tumor antigen p53 (Homo sapiens), sequence (P04637 whole entry, looked up): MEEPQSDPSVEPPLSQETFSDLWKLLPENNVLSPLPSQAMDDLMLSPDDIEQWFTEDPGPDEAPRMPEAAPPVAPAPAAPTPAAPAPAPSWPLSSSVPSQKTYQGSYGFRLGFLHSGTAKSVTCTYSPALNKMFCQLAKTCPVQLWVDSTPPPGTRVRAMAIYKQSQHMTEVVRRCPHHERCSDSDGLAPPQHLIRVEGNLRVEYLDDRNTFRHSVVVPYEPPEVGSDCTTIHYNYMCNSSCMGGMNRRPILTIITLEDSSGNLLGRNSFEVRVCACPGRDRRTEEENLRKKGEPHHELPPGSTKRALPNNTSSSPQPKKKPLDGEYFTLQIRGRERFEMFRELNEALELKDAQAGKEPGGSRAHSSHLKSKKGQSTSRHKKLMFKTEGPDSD

`CC(=O)NC(C(=O)O[C@H]1CCC(C)(C)[C@@H]2CC=C3C(=O)OCC3(O)[C@@]12C)C(C)C` (some centres undefined): the activation in experiment [1] is 20.6%. The Potency result in experiment [2] and in experiment [3] was “inactive” each time.
Take `CN=C(N)NCCCCC/C=C(/C)CC(C)C1OC(=O)C(C)C(O)/C=C/C(C)C(O)CC(O)C(C)C(O)CCC(C)C(O)CC2(O)OC(CC(OC(=O)CC(=O)O)CC(O)CC(O)C(C)C(O)/C(C)=C/CCC1C)CC(O)C2O` (centres undefined): the activation in experiment [1] is -19.1%. Also, the Potency entry in experiment [2] and in experiment [3] was “inactive” each time.
For `CC(C)C1NC(=O)CNC(=O)C2CCCN2C(=O)C(Cc2c[nH]c3ccccc23)NC(=O)CNC(=O)C(C(O)c2ccc(O)cc2)NC(=O)CNC1=O` (centres undefined) (cyclo(G[ξTyr(βOH)]GWPGV); configuration not given here), in experiment [1], the activation is -9.92%. The Potency result in experiment [2] and in experiment [3] was “inactive” throughout.
Consider `C=CC1(C)C=C2CCC3C(C)(C)C(O[C@@H]4O[C@@H](CO)[C@H](O)[C@H]4O)CCC3(C)C2CC1O[C@@H]1O[C@H](C)[C@H](O)[C@H](O)[C@H]1O` (some centres undefined), for which the activation in experiment [1] is 0.763%. In addition, the Potency entry in experiment [2] and in experiment [3] was “inactive” in each case.
Turning to `COc1cc2oc(-c3ccc(O)cc3O)cc2c(OC)c1CC=C(C)C`, the activation in experiment [1] is 9.82%. In addition, the Potency entry in experiment [2] and in experiment [3] was “inactive” in each case.
For the compound `C=C[C@H]1[C@H](O[C@@H]2O[C@H](CO)[C@@H](O)[C@H](O)[C@H]2O)OC=C(C(=O)OC)[C@H]1CC(=O)O`, the activation in experiment [1] is -12.2%. Besides, the Potency result in experiment [2] and in experiment [3] was “inactive” in each case.
For `COc1cc(CCO)ccc1O[C@@H]1O[C@H](CO)[C@@H](O)[C@H](O)[C@H]1O`, the activation in experiment [1] is 5.36%. For the same compound, the Potency result in experiment [2] and in experiment [3] was “inactive” throughout.
Regarding `CC1=C(C(=O)O)/C(=C/CO[C@@H]2O[C@H](COC(=O)/C=C/c3ccc(O)cc3)[C@@H](O)[C@H](O)[C@H]2O)C(O)C1` (some centres undefined), the activation in experiment [1] was -17.6%. Besides, the Potency result in experiment [2] and in experiment [3] was “inactive” each time.
`C[C@@H]1C[C@H]2O[C@@H]2/C=C\C=C\C(=O)Cc2c(Cl)c(O)cc(O)c2C(=O)O1`: in experiment [1], the Potency is 4.53 µM (active). The Potency entry in experiment [2] and in experiment [3] was “inactive” in each case.
Consider `CC1(C)CCC[C@]2(C)[C@H]3CC(=O)O[C@]3(C)CC[C@@H]12`, for which the activation in experiment [1] is 20.3%. For the same compound, the Potency result in experiment [2] and in experiment [3] was “inactive” in each case.
On to `CCC(C)C1NC(=O)C2C(C)CCN2C(=O)C(CC(O)CO)OC(=O)CCNC(=O)C(C)N(C)C(=O)C(C(C)C)N(C)C1=O` (centres undefined), for which the activation in experiment [1] is -6.11%. Besides, the Potency result in experiment [2] and in experiment [3] was “inactive” throughout.
As to `C=C1CCC2C(C(C)(C)O)CCC2(C)CC(O)C(=C)CCC1O` (centres undefined), the activation in experiment [1] was -12.5%. Besides, the Potency entry in experiment [2] and in experiment [3] was “inactive” in each case.
Take `CC(=O)N[C@H](Cc1c[nH]c2ccccc12)C(=O)OCc1cc(C(F)(F)F)cc(C(F)(F)F)c1`: in experiment [1], the activation was 14.3%. Further, the Potency entry in experiment [2] and in experiment [3] was “inactive” in each case.
Take `CC(C)S(=O)(=O)NC[C@H](C)c1ccc(NC(=O)c2cc(F)cc(F)c2)cc1`: in experiment [1], the activation was -15%. The Potency entry in experiment [2] and in experiment [3] was “inactive” in each case.
For `CC(CCC1(O)OC2CC3C4CC=C5CC(O[C@@H]6O[C@H](CO)[C@@H](O[C@@H]7O[C@H](CO)[C@@H](O)[C@H](O)[C@H]7O)[C@H](O)[C@H]6O[C@@H]6O[C@@H](C)[C@H](O)[C@@H](O)[C@H]6O)CCC5(C)C4CCC3(C)C2C1C)CO[C@@H]1O[C@H](CO)[C@@H](O)[C@H](O)[C@H]1O` (some centres undefined), the activation in experiment [1] was 12.5%. Further, the Potency entry in experiment [2] and in experiment [3] was “inactive” each time.
`COC1=CC(=O)O[C@@H](CCc2ccccc2)[C@@H]1O`: the activation in experiment [1] is -13%. For the same compound, the Potency result in experiment [2] and in experiment [3] was “inactive” throughout.
For `Cn1ccc(NC(=O)c2cc(Oc3ccc(C(=O)N4CCC4)c(F)c3)c3c(c2)OC(C)(C)C3)n1`, the activation in experiment [1] is -12.3%. Moreover, the Potency entry in experiment [2] and in experiment [3] was “inactive” in each case.
Turning to `CCCCS(=O)(=O)Nc1ncnc(OCCOc2ncc(Br)cn2)c1-c1ccc(Br)cc1`, the activation in experiment [1] was -20.3%. In addition, the Potency result in experiment [2] and in experiment [3] was “inactive” each time.
`CC(C)(O)/C=C/CC(C)(O)C1C(O)CC2(C)C3CCC4C(C)(C)C(=O)CCC4(C)C3CCC12C` (centres undefined): the activation in experiment [1] was 2.29%. For the same compound, the Potency entry in experiment [2] and in experiment [3] was “inactive” in each case.
As for `O=C(OC[C@H]1O[C@H](O[C@]2(CO)O[C@H](CO)[C@@H](O)[C@@H]2O)[C@H](O)[C@@H](O)[C@@H]1O)c1ccc(O)cc1`, the activation in experiment [1] was -2.68%. Also, the Potency result in experiment [2] and in experiment [3] was “inactive” throughout.
As to `NCCOCCOCCNC(=O)Cc1ccc(Nc2nc(NCc3ccc(F)cc3)nc(NCC3CCCCC3)n2)cc1`, in experiment [1], the activation was 2.33%. For the same compound, the Potency result in experiment [2] and in experiment [3] was “inactive” in each case.
`O=C(C1=CCN2c3c(cccc31)OC[C@H]2CN1CCOCC1)c1cccc2ccccc12`: the activation in experiment [1] was 27.7%. For the same compound, the Potency entry in experiment [2] and in experiment [3] was “inactive” in each case.
Regarding `CC(O)/C=C/C1(O)C(C)C(O[C@@H]2O[C@H](CO)[C@@H](O)[C@H](O)[C@H]2O)C(O)CC1(C)C` (some centres undefined), the activation in experiment [1] was -10.7%. Moreover, the Potency result in experiment [2] and in experiment [3] was “inactive” each time.
